Assay results published in PubChem BioAssay (NCI).
The panel holds about 79,000 compounds, 15% with a hit somewhere; the sample as a whole holds those more often. Cut-off read from the data, not from the text of the source: active = growth inhibition above about 70%; inactive = the rest. Where a SMILES comes first, the peptide text is derived from it.

Tests used:
[1] = NCI Yeast Anticancer Drug Screen. Data for the rad50 strain (AID 155);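 note: 0% = growth of vehicle-only cultures of the same strain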; conditions: S. cerevisiae rad50 strain growth inhibition; at 50.0 µM; stronger effect = higher value
In short: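 Genetically altered yeast (DNA repair pathway); compound treatment; growth inhibition vs vehicle ctrl.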

[2] = NCI Yeast Anticancer Drug Screen. Data for the mec2-1 strain (AID 157); conditions: S. cerevisiae mec2-1 strain, at 50.0 µM, stronger effect = higher value
In short: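 Compounds were applied to mec2-1 yeast cells. Their growth was then compared with that of vehicle-treated cultures to give growth inhibition.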

[3] = NCI Yeast Anticancer Drug Screen. Data for the sgs1 mgt1 strain (AID 161);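 note: 0% = growth of cultures given vehicle only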; conditions: S. cerevisiae sgs1 mgt1 strain, at 50.0 µM, stronger effect = higher value
In short: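 Yeast cells carrying a defined DNA-repair defect were exposed to test compounds. Growth inhibition was measured relative to vehicle-treated controls.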

[4] = NCI Yeast Anticancer Drug Screen. Data for the cln2 rad14 strain (AID 165);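 note: 0% = growth equal to vehicle treated cultures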; conditions: S. cerevisiae cln2 rad14 strain, at 50.0 µM, stronger effect = higher value
In short: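 Strain: cln2 rad14 yeast, altered in cell cycle control and DNA damage repair. Read-out: growth inhibition vs vehicle.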

[5] = NCI Yeast Anticancer Drug Screen. Data for the bub3 strain (AID 167); conditions: S. cerevisiae bub3 mutant strain, at 50.0 µM, stronger effect = higher value
In short: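 Yeast carrying a defined mutation is treated with each compound, and growth is compared with that of vehicle-exposed cells to give inhibition.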

[6] = NCI Yeast Anticancer Drug Screen. Data for the mlh1 rad18 strain (AID 175); conditions: S. cerevisiae mlh1 rad18 strain growth inhibition; at 50.0 µM; stronger effect = higher value
In short: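 A repair-deficient yeast strain is exposed to test compound, and growth is scored relative to vehicle-treated controls.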

Measured: growth inhibition

Clc1ccccc1-n1cccc1/C=N\N=C/c1cccn1-c1ccccc1Cl
inactive: [1] 0.15% | [2] 1.7% | [3] -6.1% | [4] -53.7% | [5] -1.8% | [6] -8%

CCC(C)C(N)C(=O)NC(Cc1ccc(O)cc1)C(=O)O (stereo not drawn) (H-Ile-Tyr-OH; configuration not given here)
inactive: [1] 16.4% | [2] -2.35% | [3] -0.8% | [4] 15.8% | [5] -10.2% | [6] 21.2%

Cc1nc2nc(N)nnc2c(=O)[nH]1
inactive: [1] -7.25% | [2] 3.2% | [3] -18.8% | [4] -13.8% | [5] -1.75% | [6] -0.1%

CCSC1(SCC)C(=O)OC2=C(CCCCC2)C1N(C)c1ccccc1 (stereo unspecified)
inactive: [1] -15.2% | [2] -12.7% | [3] -14.4% | [4] -22.6% | [5] 1.1% | [6] -12.7%

CCNC(=O)c1ccc(Cl)cc1
inactive: [1] 19.9% | [2] -2.25% | [3] 8.55% | [4] 0.65% | [5] -6.15% | [6] 0.45%

O=C(O)CC1CCCCCC1
inactive: [1] 21.9% | [2] 8.25% | [3] 12.8% | [4] 12.9% | [5] 32.8% | [6] 12%

O=NN(Cc1ccccc1)NC(=O)c1ccccc1
inactive: [1] 6.2% | [2] 28.1% | [3] 8.9% | [4] -8.4% | [5] 20.9% | [6] 11.2%

CC1NC(=O)C2Cc3ccc(O)c(c3)Oc3cccc(c3)C(O)C(C(=O)N2C)N(C)C(=O)C(C)NC(=O)C(Cc2ccc(O)c(O)c2)N(C)C(=O)C(C)NC1=O (stereo unspecified)
inactive: [1] 6.75% | [2] -19.3% | [3] 6.6% | [4] 6.15% | [5] 10.7% | [6] 6.55%

OCC1COc2ccc(Cl)cc2O1 (stereo unspecified) (tested in a mixture with another compound)
inactive: [1] -10.3% | [2] -7.3% | [3] 2.65% | [4] 16.8% | [5] 6.85% | [6] 4.8%

CC(=O)Nc1ccc(S(=O)(=O)O)c(C(F)(F)F)c1
inactive: [1] 17.1% | [2] 21.1% | [3] 12.6% | [4] -8% | [5] 26.5% | [6] 11.4%

COC1(C)CNCC(C)(C)NC(=O)C(C)(OC)CNCC(C)(C)NC1=O (stereo unspecified)
inactive: [1] -10.9% | [2] 2.1% | [3] -20.7% | [4] -17% | [5] -32.5% | [6] -19.6%

CCCCCCCCCCCCOP(=O)(CC(=O)NCc1cc(C(C)(C)C)c(O)c(C(C)(C)C)c1)OCCCCCCCCCCCC
inactive: [1] -1.55% | [2] 3.3% | [3] 21.9% | [4] -7.3% | [5] -2.9% | [6] -9.9%

Cn1c(=O)n2c(-c3ccccc3)c(-c3ccccc3)n2c1=O
inactive: [1] 6.85% | [2] -19.6% | [3] -23.8% | [4] 0.5% | [5] -25.9% | [6] -28.9%

COc1c2c(c(OC)c3c1C(=O)c1ccccc1C3=O)CC=CC2
inactive: [1] -10.6% | [2] 4.7% | [3] -15.4% | [4] -14.7% | [5] -4% | [6] -4.3%

CC(=O)N(C)Cc1c(O)ccc2ccccc12
inactive: [1] -7.25% | [2] -21.2% | [3] -9.9% | [4] -9.4% | [5] -2.25% | [6] 12.7%

Cc1ccc(S(=O)(=O)SCC(=O)c2ccc(Br)cc2)cc1
inactive: [1] 27.4% | [2] -15.4% | [3] 29.1% | [4] 16.6% | [5] 4.35% | [6] 9.85%

CCC(=O)[CH-]C(=O)CC.CCC(=O)[CH-]C(=O)CC.[Cu+2]
inactive: [1] 10.9% | [2] -1.9% | [3] 10.2% | [4] -39.4% | [5] -17.6% | [6] 0%

CC12CC3CC(C)(C1)CC(N=[N+]=[N-])(C3)C2
inactive: [1] -27.4% | [2] -9.6% | [3] -12.1% | [4] 6.15% | [5] -0.8% | [6] -29.5%

CCN(CC)CCOC(=O)c1ccc(N)c2ccccc12
inactive: [1] -3.8% | [2] 12.2% | [3] -14.3% | [4] -22.4% | [5] 5.5% | [6] 6.85%

CC(Br)C(=O)Nc1ccc(C(=O)O)c(O)c1 (stereo unspecified)
inactive: [1] 3.85% | [2] -32.8% | [3] -18.8% | [4] 20.9% | [5] -7.5% | [6] 2.95%

NC(=O)C(=O)c1ccccc1
inactive: [1] -6.65% | [2] -27.1% | [3] -2% | [4] -3% | [5] -19.6% | [6] -19.7%

COC(=O)CNC(=O)Nc1cc(N2C(=O)ON3C2C(C)(C)N(O)C3(C)C)ccc1C (stereo unspecified)
inactive: [1] 2.95% | [2] 13.8% | [3] 16.9% | [4] 20.6% | [5] 15.2% | [6] -22.6%

Cc1cn(C2OC3COC2C3O)c(=O)[nH]c1=O (stereo unspecified)
inactive: [1] -20.8% | [2] 0.55% | [3] 10.7% | [4] 27.2% | [5] -6% | [6] -4.75%

CCSC(SCC)C(O)C(O)C(O)C(C)O (stereo unspecified)
inactive: [1] 31.8% | [2] 1.55% | [3] 4% | [4] -34.1% | [5] -5.05% | [6] 6.55%

O=C1OC(=O)C2C3C=CC(C3)C12 (stereo unspecified)
inactive: [1] 17.2% | [2] -5.35% | [3] 23.1% | [4] -20.4% | [5] -1.45% | [6] 21.4%

CCN(CC)CC(O)CN1CCCc2ccccc21 (stereo unspecified)
inactive: [1] -9.4% | [2] 1.5% | [3] 0.6% | [4] -5.4% | [5] 7.85% | [6] -13.4%

CN(C)C(=S)/N=C1\SCS(=O)(=O)N1C
inactive: [1] 14.2% | [2] 6.55% | [3] -6% | [4] 7.7% | [5] -6.6% | [6] 9.15%

C=CCn1c(=S)sc2ccccc21
inactive: [1] 14.8% | [2] 13.3% | [3] 12.8% | [4] 17.7% | [5] -7.65% | [6] -1.95%

CCCCC(CC)CCC(C)=O (stereo unspecified)
inactive: [1] 5.8% | [2] -0.8% | [3] 0.35% | [4] 3.3% | [5] 1.75% | [6] -0.9%

CC(C)N(C(=O)c1cccc2ccccc12)C(C)C
inactive: [1] 16.4% | [2] 6.95% | [3] 8.35% | [4] 4.55% | [5] 8% | [6] 32.2%

O=c1ccc(=O)c2c(=O)c3cc4[nH]c5ccccc5[nH]c4cc3c(=O)c12
inactive: [1] 2.25% | [2] -7.05% | [3] 0.55% | [4] 1.85% | [5] -5.6% | [6] 5.2%

NC(=O)N/N=C(\c1ccccc1)C1CCCCc2ccccc21 (stereo unspecified)
inactive: [1] 48.5% | [2] 20.6% | [3] 33.2% | [4] 9.95% | [5] 43% | [6] 48%

NCc1c(Cl)c(Cl)c(Cl)c(CN)c1Cl
inactive: [1] 21.3% | [2] -14.2% | [3] 14.1% | [4] 11.9% | [5] 17.8% | [6] 19.5%

Cc1cc(C)cc(C(=O)N=C(c2ccncc2)c2nc(-c3ccccc3)oc2O)c1
inactive: [1] -3.3% | [2] 13.9% | [3] -16.6% | [4] -12.4% | [5] 3.15% | [6] -1.3%

CCOC(=O)C1=NN(c2ccccc2)C(=O)/C1=C\N1CC(=O)NC1=S
inactive: [1] -19.4% | [2] -14.2% | [3] -31.5% | [4] -10.2% | [5] 9.85% | [6] -32.1%

CCn1cnc2c(=O)n(C)c(=O)n(C)c21
inactive: [1] -31.8% | [2] -17.9% | [3] 4% | [4] -36% | [5] -0.55% | [6] -0.95%

NC(N)=NC(N)=Nc1cccc(S(=O)(=O)c2cccc(N=C(N)N=C(N)N)c2)c1
inactive: [1] 8.1% | [2] -0.55% | [3] -0.1% | [4] 12.8% | [5] -3.95% | [6] 13.2%

O=S(=O)(Nc1ccnn1-c1ccccc1)c1ccc(NC(=S)Nc2ccccc2)cc1
inactive: [1] 34.1% | [2] 38.5% | [3] 46% | [4] 27.7% | [5] 56.4% | [6] 65.5%

Cc1ccc(OS(=O)(=O)c2ccccc2)cc1
inactive: [1] 36% | [2] 20.4% | [3] 49.1% | [4] -42.6% | [5] 35.2% | [6] 36.6%

CC/C(=N/N(C)C)C(=O)O
inactive: [1] -29.4% | [2] -3.9% | [3] -5.3% | [4] -10.6% | [5] -17.1% | [6] -16.3%

COc1cc(C(=O)NO)c(Br)c(OC)c1OC
inactive: [1] -3.5% | [2] 9.5% | [3] -4.35% | [4] -5.6% | [5] -7.2% | [6] -3.7%
